High-throughput results (PubChem BioAssay)
This is a sample that favours compounds with a hit; in the whole collection about 3.5% have one here.
TRAIL sens C8 = sensitizes caspase-8 expressing cells to TRAIL. inhibition (viability loss, TRAIL sensitization), % at 10 µM. hit rate 1% among 360,000. NB7+C8 cells + TRAIL, ATPlite viability luminescence. AID 624354;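 active = compounds causing at least 50% loss of cell viability in the single-dose screen, relative to plate controls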
HSP90 refold inh = inhibitors of HSP90 luciferase refolding in rabbit reticulocyte lysate; luciferase refolding luminescence, 3 h; inhibition, % at 5.6 µM; hit rate 0.91% among 290,000;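 active = inhibition above the screen-wide mean plus 3 SD, computed separately per campaign, cut at about 16% in these data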;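 also: inhibitors lower the luminescence because luciferase stays unfolded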
PPC-1+TRAIL kill = PPC-1 cancer cell killing with TRAIL present; hit rate 0.41% among 220,000; cell killing (% activity), % at 4 µM or 5 µM; PPC-1 cells + TRAIL, ATPLite viability luminescence;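 active = cell killing above 50% in the first pass at 4 µM, then a duplicate retest at 5 µM averaging 50% or more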
TWEAK-Fn14 inh = TWEAK-Fn14 signaling inhibition. TWEAK-stimulated Fn14 reporter cells, luciferase luminescence, 8 h. inhibition, % at 10 µM. hit rate 2% among 360,000; in the data active = inhibition above about 50%
TROY NFkB inh = inhibitors of TROY-dependent NF-kB signaling; inhibition, % at 10 µM; Q293 LMP1-TROYcd NF-kB luciferase reporter, 4 h; hit rate 0.98% among 360,000;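 active = compounds whose plate-normalised and pattern-corrected inhibition of the luciferase reporter signal at the single screening dose is 50% or more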
Platelet DG rel = platelet dense granule release activity; human platelet-rich plasma, SFLLRN dense granule ATP release, luminescence; inhibition, %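 (compounds screened at 7.5 µM in platelet-rich plasma)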; hit rate 0.22% among 300,000;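 active = mean replicate score, as percent of positive control, at or above 50; inconclusive = mean below 50 but at least one replicate at or above 50; inactive = mean and every replicate below 50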
Large screens that a line does not name were inactive.

COc1ccc(S(=O)(=O)N2CCC(C(=O)NCCC3=CCCCC3)CC2)cc1C	TRAIL sens C8 54
c1ccc(-c2csc(Nc3ccc4c(c3)OCCO4)n2)cc1	TROY NFkB inh 58
Cc1ccc(S(=O)(=O)N2CCN(C(=O)CSC(=S)N3CCCC3)CC2)c(C)c1	none (no result: HSP90 refold inh, PPC-1+TRAIL kill, Platelet DG rel)
COC(=O)c1sc(NC(=O)c2cc(-c3ccccc3)nc3ccccc23)c(C#N)c1C	TRAIL sens C8 52.2, TROY NFkB inh 51.5
CN(C)CCCn1cnc2c(c1=N)C(c1ccccc1)c1ccc3ccccc3c1O2 (stereo not given)	TRAIL sens C8 71 (no result: PPC-1+TRAIL kill)
COc1ccc(-c2cc(C(=O)N3CCN(c4cccc(C)c4C)CC3)c3ccccc3n2)cc1OC	none (no result: HSP90 refold inh, PPC-1+TRAIL kill)
Cn1ccc2c(-c3cncc4ccccc34)cc3c(c21)C1CCC3C1 (stereo not given)	none (no result: HSP90 refold inh, PPC-1+TRAIL kill, Platelet DG rel)
O=C(Nc1ccccc1OC(=O)c1ccccc1)c1ccccc1	none (no result: HSP90 refold inh, PPC-1+TRAIL kill, Platelet DG rel)
Cc1ccc(C(=O)Nc2ccc(Cl)cc2C)c(Cl)c1	TRAIL sens C8 55.3
Cc1cccc(NCc2ccc(N(C)C)cc2)n1	none (no result: PPC-1+TRAIL kill)
COc1ccc(CCNC(=O)c2ccc3c(c2)S(=O)(=O)N=C2CCCCCN23)cc1	none (no result: HSP90 refold inh, PPC-1+TRAIL kill)
O=C(N/N=C/c1cn(-c2ccccc2)nc1-c1ccc(F)cc1)c1ccc(Br)o1	TWEAK-Fn14 inh 52.7
CC(C)c1ccc2nc(NC(=O)C3CC3)sc2c1	none (no result: PPC-1+TRAIL kill)
Cc1ccc(C)c(N2CCN(C(=O)c3cc4c(C)nc5ccccc5c4o3)CC2)c1	TROY NFkB inh 52.3 (no result: PPC-1+TRAIL kill)
C/C(=N\NC(=O)CCC(=O)NCc1ccccc1)c1ccc([N+](=O)[O-])cc1	none (no result: HSP90 refold inh, PPC-1+TRAIL kill, Platelet DG rel)
COc1cc(/C=N/NC(=O)c2ccc(N)cc2)ccc1OC(=O)c1cccc(C)c1	TROY NFkB inh 52.6 (no result: PPC-1+TRAIL kill)
Nc1ccc(N(CCO)CCO)cc1	none
Cc1ccc(S(=O)(=O)N2CCOCC2)cc1NC(=O)CNC1CCCC1	none
COc1cccc2c1C(=O)c1c(O)c3c(c(O)c1C2=O)C[C@@](O)(C(=O)CO)C[C@@H]3OC1CC(N)C(O)C(C)O1 (stereo not given in full)	TWEAK-Fn14 inh 76 (no result: HSP90 refold inh, PPC-1+TRAIL kill, Platelet DG rel)
O=C(C1CCCCC1)N1C[C@@H](n2cc(-c3ccc(F)cc3)nn2)[C@H](O)C[C@@H]1c1ccc(Cl)cc1	none (no result: HSP90 refold inh, PPC-1+TRAIL kill, Platelet DG rel)
Cc1ccccc1-n1c(SCc2cc(=O)n3ccccc3n2)nc2[nH]ncc2c1=O	TWEAK-Fn14 inh 60.2 (no result: TROY NFkB inh)
N#CC(C#N)=C1C=CC=CN1/C(=C\c1ccco1)C(=O)c1ccc(-c2ccccc2)cc1	TWEAK-Fn14 inh 89 (no result: Platelet DG rel)
COc1ccc(CN([C@H](CO)CC(C)C)S(=O)(=O)N(Cc2ccccc2)[C@H](CO)CC(C)C)cc1	none (no result: HSP90 refold inh, PPC-1+TRAIL kill, Platelet DG rel)
O=C(C1=C[C@@H](c2coc3ccccc3c2=O)C[C@@H](OCCCCO)O1)N1CCN(Cc2ccc3c(c2)OCO3)CC1	HSP90 refold inh 17
CC1=C(C(=O)OCc2ccc3c(c2)OCO3)C(c2cccc([N+](=O)[O-])c2)NC(=O)N1 (stereo not given)	TWEAK-Fn14 inh 75
O=C(NN=Cc1ccc2c(c1)CCN2)c1cccs1	TRAIL sens C8 50 (no result: HSP90 refold inh, PPC-1+TRAIL kill, Platelet DG rel)
Cc1nc2ccccn2c1C(=O)N=Nc1c(O)n(CCC(C)C)c2ccccc12	TWEAK-Fn14 inh 68.6
O=C(COC(=O)c1ccncc1)Nc1cccc2ccccc12	none (no result: HSP90 refold inh, PPC-1+TRAIL kill, Platelet DG rel)
O=C(Nc1ccsc1C(=O)O)c1ccc(Cl)cc1	none (no result: PPC-1+TRAIL kill)
CC(=O)Nc1ccc(/C=N/N2C(=O)NC(C)(c3ccc(OC(F)F)cc3)C2=O)cc1 (stereo not given)	none
COc1cccc(/C=N/Nc2ccc(S(=O)(=O)O)cc2)c1O	Platelet DG rel 55.5
Cc1ccc(S(=O)(=O)Nc2cccc3cccnc23)cc1	TWEAK-Fn14 inh 106.9, TROY NFkB inh 79.5
COC(=O)C1=C(C)N(Cc2ccccc2)C(=NCc2cccc(Cl)c2)N[C@H]1c1cccc(F)c1	TRAIL sens C8 81 (no result: HSP90 refold inh, PPC-1+TRAIL kill, Platelet DG rel)
Cc1cccc2sc(NNC(=O)c3ccc(S(=O)(=O)N4CCCC(C)C4)cc3)nc12 (stereo not given)	TRAIL sens C8 67, TWEAK-Fn14 inh 63
O=C(N/N=C/c1cn(-c2ccccc2)nc1-c1cccs1)c1ccc(Cl)cc1	TWEAK-Fn14 inh 54.6
COc1cc(/C=N/NC(=S)Nc2cccc(C(=O)O)c2)cc(OC)c1OC	none
O=C(O)CSc1ncnc2sc3c(c12)CCCC3	none
CCc1ccc(OCC(=O)Nc2ccc(-c3cc4ccccc4oc3=O)c(OC)c2)cc1	TWEAK-Fn14 inh 72.8
O=C(Nc1ccc(Cl)c([N+](=O)[O-])c1)c1ccc(NCCCN2CCOCC2)c([N+](=O)[O-])c1	TRAIL sens C8 56
CCc1cc2c(=O)oc(-c3ccc(F)cc3)nc2s1	TWEAK-Fn14 inh 54.5 (no result: PPC-1+TRAIL kill)
CN(C)c1ccc(C=C2C=C(c3ccccc3)OC2=O)cc1	none (no result: HSP90 refold inh, PPC-1+TRAIL kill, Platelet DG rel)
O=C(O)c1ccc(/C=N/NC(=O)c2cc3c(ccc4ccccc43)o2)cc1	TROY NFkB inh 63 (no result: PPC-1+TRAIL kill)
Cc1nccn1CC(O)Cn1c2ccccc2c2ccccc21 (stereo not given)	TWEAK-Fn14 inh 83.8 (no result: TROY NFkB inh)
O=C(NNc1nc2ccc(F)cc2s1)c1cccc(F)c1	none
Oc1[nH]c2ccccc2c1N=NC(=S)N1CCOCC1	TWEAK-Fn14 inh 104
Cc1ccc(C(=O)N2CCCc3ccccc32)c(F)c1F	none (no result: PPC-1+TRAIL kill)
CCC(=O)N1CCc2cc(Br)cc(S(=O)(=O)N(C)c3ccc(OC)cc3)c21	none (no result: PPC-1+TRAIL kill)
Cc1cc(C)n2nc(C(=O)OC(C)C(=O)c3ccccc3)nc2n1 (stereo not given)	none (no result: HSP90 refold inh, PPC-1+TRAIL kill)
COc1ccc(-c2cc(=O)oc3c(C)c(O)ccc23)cc1	TWEAK-Fn14 inh 72, TROY NFkB inh 61 (no result: PPC-1+TRAIL kill)
CC(=O)c1c(C)oc2ccc(N(C(C)=O)S(=O)(=O)c3ccc(Br)cc3)cc12	none (no result: PPC-1+TRAIL kill)
CC(C)NC(=O)C1(C)CSCC(=O)N1Cc1cccc(C(F)(F)F)c1 (stereo not given)	none (no result: HSP90 refold inh, PPC-1+TRAIL kill, TWEAK-Fn14 inh, TROY NFkB inh, Platelet DG rel)
Cc1c(O)nc(SCC(=O)Nc2nccs2)n(-c2ccccc2F)c1=O	none (no result: PPC-1+TRAIL kill)
CCc1ccccc1NC(=O)COc1ccc2c(=O)c(Oc3cc(C)ccc3C)coc2c1	TROY NFkB inh 56
NS(=O)(=O)c1ccc(N=Nc2ccc(O)c3ncccc23)cc1	none (no result: PPC-1+TRAIL kill)
C=CCSc1nc2ccccc2n1C(=O)/C=C/c1ccc(OC)c(OC)c1	TWEAK-Fn14 inh 98.3
COC(=O)[C@]12CCCCC=C1N(Cc1cccc3ccccc13)C(=O)[C@H](CC(=O)NCc1ccc(OC)c(OC)c1)C2	TRAIL sens C8 63.3, TWEAK-Fn14 inh 97.4, TROY NFkB inh 62.5 (no result: HSP90 refold inh, PPC-1+TRAIL kill, Platelet DG rel)
O=C(Nc1cccc(NC(=O)c2ccco2)c1)c1ccc2c(c1)OCCO2	none
CC1(C(=O)NS(=O)(=O)c2cccc(OC(F)F)c2)CCN1C(=O)CC(c1ccccc1)c1ccccc1 (stereo not given)	none (no result: HSP90 refold inh, PPC-1+TRAIL kill, Platelet DG rel)
CCOc1ccccc1CNC(=O)Cn1nc(C)c2c(C)n(-c3ccc(C)cc3)nc2c1=O	TWEAK-Fn14 inh 58.2 (no result: PPC-1+TRAIL kill)
COC(=O)c1ccc(COc2ccccc2/C=C(\C#N)C(=O)Nc2c(C)cc(C)cc2C)cc1	TWEAK-Fn14 inh 68
